# In the library only some 12% were active in any assay of this set; here they are far more common.
# Sm TGR inh: qHTS Assay for the Inhibitors of Schistosoma Mansoni Peroxiredoxins. Potency, µM (highest dose often 114 µM), usual class: inhibitors. 360,000 tested, 3% active. AID 485364, 2010. Schistosoma mansoni thioredoxin glutathione reductase (TGR), Q962Y6. purified TGR, DTNB reduction, TNB absorbance 405 nm; note: nearly all actives have a fitted effect of over 60% in size
#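 Kinetic colorimetric format: TGR-catalysed, NADPH-driven DTNB reduction monitored via TNB absorbance. Enzyme dispensed at 20 nM; compound exposure 15 min at room temperature before reaction start.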
# AmpC inh detg: qHTS Inhibitors of AmpC Beta-Lactamase (assay with detergent); AmpC hydrolysis of nitrocefin, absorbance 480 nm, 0.01% Triton; Potency, µM (series often up to 114 µM), usual class: inhibitors; 370,000 tested, 0.041% active; AID 485294, 2010; note: nearly all actives have a fitted effect of over 25% in size
# Target sequence (P00811 whole entry, looked up): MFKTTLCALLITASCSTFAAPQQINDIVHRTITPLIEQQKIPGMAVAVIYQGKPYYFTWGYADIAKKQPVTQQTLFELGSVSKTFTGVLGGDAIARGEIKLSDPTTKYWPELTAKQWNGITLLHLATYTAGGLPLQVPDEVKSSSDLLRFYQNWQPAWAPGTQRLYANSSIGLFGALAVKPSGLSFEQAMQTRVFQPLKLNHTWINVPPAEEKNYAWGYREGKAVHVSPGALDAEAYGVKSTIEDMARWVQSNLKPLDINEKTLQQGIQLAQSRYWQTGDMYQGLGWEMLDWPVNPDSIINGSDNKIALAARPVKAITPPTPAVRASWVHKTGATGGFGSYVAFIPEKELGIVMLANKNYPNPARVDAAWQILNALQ
#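 AmpC (5.3 nM in the dispensed reagent) in 20 mM phosphate pH 7.0 with 0.01% (detergent screen) or 0.0001% Triton X-100 was preincubated with compounds for 15 min at room temperature. Nitrocefin was then added from an 800 uM solution, and hydrolysis was followed at 480 nm.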
# Pf growth 96h: Primary qHTS for delayed death inhibitors of the malarial parasite plastid, 96 hour incubation. P. falciparum luciferase reporter growth, 96 h. Potency, µM (series often up to 28.7 µM), most hits filed as inhibitors. 320,000 tested, 6.9% active. AID 504834, 2011
#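 Readout is luminescence from an integrated firefly luciferase in P. falciparum. Red cells, 2% hematocrit and 0.05% parasitemia final, were cultured with compound through two parasite generations (96 hours) at 37 C, 5% CO2.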
# AmpC no deterg: qHTS Inhibitors of AmpC Beta-Lactamase (assay without detergent); AmpC nitrocefin hydrolysis, absorbance 480 nm, 0.0001% Triton; 330,000 tested, 0.52% active; P00811; Potency, µM (top dose mostly 57.1 µM), usual class: inhibitors; note: nearly all actives have a fitted effect of over 20% in size
#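 20 mM phosphate pH 7.0 + 0.01% (detergent screen) or 0.0001% Triton X-100; 5.3 nM AmpC reagent; cpd preinc 15 min RT; nitrocefin (800 uM stock) to start; A480 q20 s × 4 min; Activity was normalised to no-enzyme and no-compound control wells.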
# SARS PLP yeast: qHTS of Yeast-based Assay for SARS-CoV PLP; S. cerevisiae expressing SARS-CoV PLpro, growth rescue; Potency, µM (doses to about 32.9 µM), hits mostly activators; 330,000 tested, 0.19% active; AID 485353, 2010; calls by dose curve; note: nearly all actives have a fitted effect of over 55% in size
# Pf growth 48h: Primary qHTS for delayed death inhibitors of the malarial parasite plastid, 48 hour incubation; P. falciparum luciferase growth in erythrocytes, 48 h; Potency, µM (top dose mostly 28.7 µM), actives largely listed as inhibitors; 310,000 tested, 5.9% active; AID 504832, 2011
#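 A one-generation exposure of luciferase-tagged malaria parasites in RPMI 1640/Albumax erythrocyte culture, 37 C and 5% CO2. Inhibition is inferred from decreased luminescence after adding detection reagent.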
# Hits are given with their value; 0 = inactive; ? = inconclusive; - = no result shown. Unless noted, calls come from the whole dose curve; as a rule, active = well fitted curve in the direction sought with a large enough effect; inconclusive = small, poorly fitted or top-dose-only effect, or another doubt; inactive = no such curve, though single readings can be large; an effect the other way counts as inactive or inconclusive.
SMILES,Sm TGR inh,AmpC inh detg,Pf growth 96h,AmpC no deterg,SARS PLP yeast,Pf growth 48h
COc1ccc2cc(CN(CC3CCCO3)C(=S)Nc3ccccc3)c(=O)[nH]c2c1 (stereo not drawn),0,0,?,0,0,9.3µM
O=C(Nc1ccccc1N1CCCCC1)c1ccc(F)c(S(=O)(=O)N2CCOCC2)c1,0,?,?,0,0,13.1µM
Cc1ccc(NC(=O)c2c(C)cc(C)nc2SCC(=O)Nc2ccc(Br)cc2)cc1,0,0,-,-,-,-
COCCn1c(=NC(=O)c2ccc3c(c2)OCCO3)sc2cc(C(=O)OC)ccc21,0,0,-,-,-,-
Cc1cccc(C(=O)Oc2ccc(/C=N/NC(=O)c3ccc(O)cc3)cc2)c1,0,0,0,14µM,0,?
Cc1cccc(-n2c(=S)[nH]c3c(oc4ccccc43)c2=O)c1,0,0,0,0,0,0
CCCSc1nc(-n2ncc(C#N)c2N)c2c3c(sc2n1)CCC(C)C3 (stereo not drawn),0,0,?,2µM,0,-
COC(=O)c1ccccc1NC(=O)c1nn(C)c2c1COc1ccccc1-2,7.1µM,0,-,-,-,-
Cc1oc(-c2ccccc2F)nc1CS(=O)(=O)CC(=O)NCc1ccco1,22.4µM,0,0,0,0,0
Cc1ccc(C)c(NC(=O)Cc2coc3cc(C)cc(C)c23)c1,0,0,-,-,-,-
Cc1cc(N2CCN(C)CC2)nc2ccc(NC(=S)NCCCN3CCc4ccccc4C3)cc12,?,0,0,0,0,?
CC(=C/c1ccco1)/C=N/NC(=O)c1ccncc1,45µM,0,0,0,0,0
CCC(C)N(C)Cc1cccc(C2(O)CCN(S(=O)(=O)c3ccc(F)c(C)c3)CC2)c1 (stereo not drawn),0,0,?,0,0,13µM
COc1ccc(C(=O)OCC(=O)NCCCc2ccccc2)cc1[N+](=O)[O-],-,0,0,0,0,0
CCN(CC)C(=O)/C=C/c1ccccc1,0,0,0,0,0,0
C=CCOC(=O)c1[nH]c2c(c1C)C(=O)CC(c1cc(OC)c(OC)c(OC)c1)C2 (stereo not drawn),0,0,12µM,0,0,9.3µM
COc1ccc2c(c1)CCc1c(C(=O)NCc3cccnc3)noc1-2,28.2µM,0,0,0,0,0
COc1ccc(C(=O)N/N=C(\C)CC(=O)NC2CCCCC2)c(OC)c1,0,0,0,0,0,0
NC(=O)c1nsnc1-c1ccccc1O,0,0,-,0,0,0
CS(=O)(=O)N1CCC(C(=O)Nc2cccc(C(F)(F)F)c2)CC1,0,?,-,0,0,0
Cc1cccc(-c2nc(S(=O)(=O)c3ccccc3)c(N3CCN(c4ccccc4)CC3)o2)c1,0,0,-,-,-,-
COCCCn1[nH]c2c3c(ccc2c1=O)C(=O)c1ccccc1C3=O,0,0,-,0,0,12µM
O=C(CN1CCN(c2ccccn2)CC1)Nc1cc(C(F)(F)F)ccc1Cl,0,0,-,0,0,9.3µM
COc1cc(NC(=O)Cc2cccs2)cc(OC)c1,0,0,10.4µM,0,0,0
Nc1ccn(Cc2cccc(F)c2)n1,0,0,?,0,0,0
CCC(=O)NC(c1cc(Cl)c2cccnc2c1O)C1CC1 (stereo not drawn),0,0,2.9µM,0,0,3.7µM
CCOc1ccc(-n2c(-c3cccs3)nc3ccccc3c2=O)cc1,0,0,9.28µM,0,0,0

# Assay outcomes deposited in PubChem by National Center for Advancing Translational Sciences (NCATS).
